# From PMC7862700, “An all-to-all approach to the identification of sequence-specific readers for epigenetic DNA modifications on cytosine”
# Columns and labels:
# Assay in all cases: DAPPL (digital affinity profiling via proximity ligation, sequencing); 10 mM Tris-HCl pH 7.5, 50 mM NaCl, 1 mM DTT, 4% glycerol, room temperature, 30 min; GST-TFs on glutathione beads, 16-mer random dsDNA library, 0.1% formaldehyde crosslink after washing; high values mean tight binding
# [1] = molecular target: T1, FEV (Homo sapiens, UniProt Q99581 1-238); details: protein: recombinant; tags: N-terminal GST; dsDNA, one strand shown
# T1 sequence: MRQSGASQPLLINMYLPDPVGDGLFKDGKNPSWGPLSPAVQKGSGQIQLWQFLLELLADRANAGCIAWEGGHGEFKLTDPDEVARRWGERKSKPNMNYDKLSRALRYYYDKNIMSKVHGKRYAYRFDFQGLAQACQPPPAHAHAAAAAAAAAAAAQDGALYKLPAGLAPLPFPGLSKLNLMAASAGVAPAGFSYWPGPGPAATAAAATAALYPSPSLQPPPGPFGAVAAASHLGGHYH
# Summary of the method: (§1)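 Each value of binding signal is a hexamer's read frequency for a factor divided by the same hexamer's frequency in the tag-only sample. Barcoded, bead-captured GST fusions of human transcription factors made in yeast were pooled with that sample and incubated with 200 nmole of a random double-stranded 16-mer DNA library in Tris/NaCl/DTT/glycerol buffer at room temperature for 30 min. Washing, 0.1% formaldehyde crosslinking, proximity ligation, PCR and Illumina NextSeq500 sequencing followed.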
# [2] = molecular target: ETV5 (Homo sapiens, UniProt P41161 1-510); details: protein: recombinant; tags: N-terminal GST; dsDNA, one strand shown
# Chain of ETV5 (P41161 whole entry): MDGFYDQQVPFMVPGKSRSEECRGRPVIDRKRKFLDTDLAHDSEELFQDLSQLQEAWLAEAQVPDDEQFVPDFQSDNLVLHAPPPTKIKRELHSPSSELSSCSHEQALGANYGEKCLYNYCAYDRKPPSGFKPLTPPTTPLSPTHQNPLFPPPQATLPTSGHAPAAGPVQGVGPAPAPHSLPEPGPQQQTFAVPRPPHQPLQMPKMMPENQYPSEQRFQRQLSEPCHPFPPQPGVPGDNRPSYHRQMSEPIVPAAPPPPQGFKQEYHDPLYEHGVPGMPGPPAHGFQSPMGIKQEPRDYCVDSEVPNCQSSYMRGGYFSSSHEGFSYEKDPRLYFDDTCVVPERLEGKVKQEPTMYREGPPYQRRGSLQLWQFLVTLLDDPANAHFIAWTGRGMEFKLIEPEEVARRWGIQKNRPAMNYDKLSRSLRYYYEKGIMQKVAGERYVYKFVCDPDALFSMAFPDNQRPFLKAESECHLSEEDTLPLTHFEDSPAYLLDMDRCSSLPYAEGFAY
# Summary of the method: as §1
# [3] = molecular target: HSF1 (Homo sapiens, UniProt Q00613 1-529); details: protein: recombinant; tags: N-terminal GST; chain copies: 3; dsDNA, one strand shown
# Chain of HSF1 (Q00613 whole entry): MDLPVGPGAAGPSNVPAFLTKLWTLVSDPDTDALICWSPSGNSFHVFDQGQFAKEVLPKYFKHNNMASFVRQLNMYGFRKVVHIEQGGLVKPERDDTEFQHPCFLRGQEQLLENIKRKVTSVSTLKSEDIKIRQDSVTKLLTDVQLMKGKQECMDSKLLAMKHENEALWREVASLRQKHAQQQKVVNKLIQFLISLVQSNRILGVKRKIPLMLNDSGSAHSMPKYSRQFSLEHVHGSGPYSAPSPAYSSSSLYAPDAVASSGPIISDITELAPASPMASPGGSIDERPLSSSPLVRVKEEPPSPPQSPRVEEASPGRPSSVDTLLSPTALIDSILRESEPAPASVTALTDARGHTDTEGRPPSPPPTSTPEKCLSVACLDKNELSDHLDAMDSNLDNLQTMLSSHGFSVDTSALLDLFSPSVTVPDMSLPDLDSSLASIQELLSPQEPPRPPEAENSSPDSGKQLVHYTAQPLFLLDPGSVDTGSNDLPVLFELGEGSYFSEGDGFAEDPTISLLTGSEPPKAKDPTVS
# Summary of the method: as §1
# [4] = molecular target: T2, SPIC (Homo sapiens, UniProt Q8N5J4 1-248); details: protein: recombinant; tags: N-terminal GST; dsDNA, one strand shown
# T2 sequence: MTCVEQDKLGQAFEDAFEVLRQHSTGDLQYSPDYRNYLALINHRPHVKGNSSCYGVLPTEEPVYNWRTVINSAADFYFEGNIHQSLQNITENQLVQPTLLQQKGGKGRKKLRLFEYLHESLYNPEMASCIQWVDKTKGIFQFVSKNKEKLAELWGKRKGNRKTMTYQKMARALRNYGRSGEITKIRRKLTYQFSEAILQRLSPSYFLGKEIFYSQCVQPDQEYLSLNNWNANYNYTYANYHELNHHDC
# Summary of the method: as §1
# [5] = molecular target: ELF4 (Homo sapiens, UniProt Q99607 1-663); details: protein: recombinant; tags: N-terminal GST; dsDNA, one strand shown
# Chain of ELF4 (Q99607 whole entry): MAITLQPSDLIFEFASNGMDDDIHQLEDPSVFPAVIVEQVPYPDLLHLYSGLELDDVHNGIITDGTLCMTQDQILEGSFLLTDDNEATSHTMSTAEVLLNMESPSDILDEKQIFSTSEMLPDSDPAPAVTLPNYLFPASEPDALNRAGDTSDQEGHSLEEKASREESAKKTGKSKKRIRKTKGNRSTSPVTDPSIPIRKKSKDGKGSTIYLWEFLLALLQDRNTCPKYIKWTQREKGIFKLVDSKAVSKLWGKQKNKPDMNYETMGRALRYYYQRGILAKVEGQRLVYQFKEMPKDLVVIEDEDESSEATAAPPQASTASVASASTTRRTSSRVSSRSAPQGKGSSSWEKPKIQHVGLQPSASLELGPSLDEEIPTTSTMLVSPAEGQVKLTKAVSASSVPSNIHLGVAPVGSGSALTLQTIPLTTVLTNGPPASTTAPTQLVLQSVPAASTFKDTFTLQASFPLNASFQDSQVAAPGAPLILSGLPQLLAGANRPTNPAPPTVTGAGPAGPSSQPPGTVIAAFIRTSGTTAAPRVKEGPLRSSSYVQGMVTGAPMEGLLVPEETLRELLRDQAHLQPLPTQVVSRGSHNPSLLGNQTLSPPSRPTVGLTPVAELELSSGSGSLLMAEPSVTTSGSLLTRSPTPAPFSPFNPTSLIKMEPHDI
# Summary of the method: as §1
# [6] = molecular target: T3, ELK4 (Homo sapiens, UniProt P28324-2 1-405); details: protein: recombinant; tags: N-terminal GST; dsDNA, one strand shown
# T3 sequence: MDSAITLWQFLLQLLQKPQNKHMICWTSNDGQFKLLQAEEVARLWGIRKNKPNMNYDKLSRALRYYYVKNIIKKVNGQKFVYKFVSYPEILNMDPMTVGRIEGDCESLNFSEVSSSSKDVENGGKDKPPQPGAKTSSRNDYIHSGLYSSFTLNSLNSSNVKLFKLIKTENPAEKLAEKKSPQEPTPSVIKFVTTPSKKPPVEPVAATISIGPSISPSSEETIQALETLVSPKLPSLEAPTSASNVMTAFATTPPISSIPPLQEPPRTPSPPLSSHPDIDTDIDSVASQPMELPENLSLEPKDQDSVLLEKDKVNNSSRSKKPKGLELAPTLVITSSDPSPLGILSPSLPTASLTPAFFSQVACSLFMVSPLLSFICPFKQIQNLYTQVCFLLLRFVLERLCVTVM
# Summary of the method: as §1
# [7] = molecular target: T4, ETV2 (Homo sapiens, UniProt O00321 1-342); details: protein: recombinant; tags: N-terminal GST; dsDNA, one strand shown
# T4 sequence: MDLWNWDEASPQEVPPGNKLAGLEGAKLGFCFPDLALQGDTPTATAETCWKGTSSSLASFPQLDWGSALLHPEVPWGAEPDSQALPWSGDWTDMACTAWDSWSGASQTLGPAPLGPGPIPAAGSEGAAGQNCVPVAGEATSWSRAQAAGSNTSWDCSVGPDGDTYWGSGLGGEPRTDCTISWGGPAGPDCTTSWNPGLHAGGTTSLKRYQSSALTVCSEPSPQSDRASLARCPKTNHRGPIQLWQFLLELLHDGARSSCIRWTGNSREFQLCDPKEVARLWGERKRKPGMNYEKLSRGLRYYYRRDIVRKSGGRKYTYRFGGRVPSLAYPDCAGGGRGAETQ
# Summary of the method: as §1
# [8] = molecular target: T5, ELF3 (Homo sapiens, UniProt P78545 1-371); details: protein: recombinant; tags: N-terminal GST; dsDNA, one strand shown
# T5 sequence: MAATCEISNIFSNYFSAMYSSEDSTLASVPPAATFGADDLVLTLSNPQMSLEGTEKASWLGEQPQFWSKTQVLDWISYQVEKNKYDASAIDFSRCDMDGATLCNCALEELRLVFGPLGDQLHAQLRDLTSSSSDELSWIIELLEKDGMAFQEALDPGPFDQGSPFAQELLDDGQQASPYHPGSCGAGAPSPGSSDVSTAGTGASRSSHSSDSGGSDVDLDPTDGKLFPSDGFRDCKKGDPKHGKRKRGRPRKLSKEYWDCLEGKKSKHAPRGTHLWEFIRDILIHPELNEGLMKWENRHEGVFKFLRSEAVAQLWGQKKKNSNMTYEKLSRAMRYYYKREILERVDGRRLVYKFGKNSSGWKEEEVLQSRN
# Summary of the method: as §1
# [9] = molecular target: CRX (Homo sapiens, UniProt O43186 1-299); details: protein: recombinant; tags: N-terminal GST; dsDNA, one strand shown
# Chain of CRX (O43186 whole entry): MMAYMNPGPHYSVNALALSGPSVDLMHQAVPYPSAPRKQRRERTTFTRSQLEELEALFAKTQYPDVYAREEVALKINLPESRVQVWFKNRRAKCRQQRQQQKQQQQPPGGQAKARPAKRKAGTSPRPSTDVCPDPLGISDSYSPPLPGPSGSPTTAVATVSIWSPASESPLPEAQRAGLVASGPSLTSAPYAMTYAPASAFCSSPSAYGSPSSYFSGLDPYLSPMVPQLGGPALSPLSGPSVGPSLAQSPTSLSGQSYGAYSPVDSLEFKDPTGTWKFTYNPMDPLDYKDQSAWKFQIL
# Summary of the method: as §1
# [10] = molecular target: ETV1 (Homo sapiens, UniProt P50549 1-477); details: protein: recombinant; tags: N-terminal GST; dsDNA, one strand shown
# Chain of ETV1 (P50549 whole entry): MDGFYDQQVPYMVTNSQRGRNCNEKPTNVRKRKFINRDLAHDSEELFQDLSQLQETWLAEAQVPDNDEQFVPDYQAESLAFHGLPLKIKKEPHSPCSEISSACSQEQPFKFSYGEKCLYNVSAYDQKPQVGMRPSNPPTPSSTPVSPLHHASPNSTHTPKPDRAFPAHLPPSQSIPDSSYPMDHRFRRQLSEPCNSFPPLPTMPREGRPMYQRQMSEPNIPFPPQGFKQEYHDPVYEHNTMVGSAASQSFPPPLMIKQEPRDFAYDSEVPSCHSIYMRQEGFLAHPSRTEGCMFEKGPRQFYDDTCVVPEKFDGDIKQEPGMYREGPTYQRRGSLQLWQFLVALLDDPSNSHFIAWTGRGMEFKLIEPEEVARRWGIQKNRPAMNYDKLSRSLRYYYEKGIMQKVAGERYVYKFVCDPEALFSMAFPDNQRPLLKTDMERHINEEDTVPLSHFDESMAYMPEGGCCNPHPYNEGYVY
# Summary of the method: as §1
# [11] = molecular target: T6, ERF (Homo sapiens, UniProt P50548 1-548); details: protein: recombinant; tags: N-terminal GST; dsDNA, one strand shown
# T6 sequence: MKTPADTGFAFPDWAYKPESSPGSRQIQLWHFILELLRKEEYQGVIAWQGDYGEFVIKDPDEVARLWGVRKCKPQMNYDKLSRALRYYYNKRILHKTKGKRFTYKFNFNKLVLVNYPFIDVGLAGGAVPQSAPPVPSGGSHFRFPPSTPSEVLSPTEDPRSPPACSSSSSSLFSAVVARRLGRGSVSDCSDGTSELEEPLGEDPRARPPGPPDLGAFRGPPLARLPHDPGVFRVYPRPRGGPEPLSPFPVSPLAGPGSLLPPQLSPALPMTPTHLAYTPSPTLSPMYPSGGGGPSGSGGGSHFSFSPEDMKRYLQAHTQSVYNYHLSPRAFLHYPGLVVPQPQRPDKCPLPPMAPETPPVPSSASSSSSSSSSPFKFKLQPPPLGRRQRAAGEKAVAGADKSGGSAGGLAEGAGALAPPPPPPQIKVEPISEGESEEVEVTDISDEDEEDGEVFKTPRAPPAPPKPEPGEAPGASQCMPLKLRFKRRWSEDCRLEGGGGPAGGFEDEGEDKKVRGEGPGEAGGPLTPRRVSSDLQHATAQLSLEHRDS
# Summary of the method: as §1
# [12] = molecular target: T7, ETV3L (Homo sapiens, UniProt Q6ZN32 1-361); details: protein: recombinant; tags: N-terminal GST; dsDNA, one strand shown
# T7 sequence: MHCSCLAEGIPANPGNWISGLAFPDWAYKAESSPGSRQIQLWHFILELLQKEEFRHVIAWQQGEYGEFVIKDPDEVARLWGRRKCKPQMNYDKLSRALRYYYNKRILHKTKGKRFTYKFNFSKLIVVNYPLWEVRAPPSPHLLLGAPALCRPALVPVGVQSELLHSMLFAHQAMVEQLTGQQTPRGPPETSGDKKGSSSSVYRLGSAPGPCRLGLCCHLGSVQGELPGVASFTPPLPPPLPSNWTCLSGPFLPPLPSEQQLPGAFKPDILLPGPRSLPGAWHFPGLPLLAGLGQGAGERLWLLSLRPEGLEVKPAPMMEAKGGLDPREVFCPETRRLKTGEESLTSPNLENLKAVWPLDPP
# Summary of the method: as §1
# [13] = molecular target: T8, ETS2 (Homo sapiens, UniProt P15036 1-469); details: protein: recombinant; tags: N-terminal GST; dsDNA, one strand shown
# T8 sequence: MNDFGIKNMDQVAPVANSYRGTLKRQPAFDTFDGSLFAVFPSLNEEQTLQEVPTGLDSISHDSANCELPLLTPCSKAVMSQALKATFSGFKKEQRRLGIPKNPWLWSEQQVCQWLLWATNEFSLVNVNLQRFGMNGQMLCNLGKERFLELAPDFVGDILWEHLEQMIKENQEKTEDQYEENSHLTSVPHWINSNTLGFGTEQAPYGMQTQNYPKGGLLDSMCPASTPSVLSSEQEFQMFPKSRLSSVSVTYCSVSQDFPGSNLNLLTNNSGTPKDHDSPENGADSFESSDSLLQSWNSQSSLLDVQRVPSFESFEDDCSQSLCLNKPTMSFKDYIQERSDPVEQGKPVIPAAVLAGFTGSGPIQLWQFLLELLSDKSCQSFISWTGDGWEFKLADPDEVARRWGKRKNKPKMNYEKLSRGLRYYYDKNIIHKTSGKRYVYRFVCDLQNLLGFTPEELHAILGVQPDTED
# Summary of the method: as §1
# [14] = molecular target: T9, SPDEF (Homo sapiens, UniProt O95238 1-335); details: protein: recombinant; tags: N-terminal GST; dsDNA, one strand shown
# T9 sequence: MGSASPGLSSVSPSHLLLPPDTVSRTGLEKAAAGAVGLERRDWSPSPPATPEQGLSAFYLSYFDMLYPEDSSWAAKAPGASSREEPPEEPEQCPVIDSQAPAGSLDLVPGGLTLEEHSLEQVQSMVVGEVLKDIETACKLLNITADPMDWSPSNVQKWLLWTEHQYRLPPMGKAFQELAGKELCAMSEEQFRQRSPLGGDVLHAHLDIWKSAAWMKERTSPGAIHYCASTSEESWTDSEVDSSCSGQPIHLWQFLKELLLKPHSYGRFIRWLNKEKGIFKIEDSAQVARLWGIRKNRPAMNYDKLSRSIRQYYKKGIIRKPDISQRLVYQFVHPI
# Summary of the method: as §1
# [15] = molecular target: T10, ETV7 (Homo sapiens, UniProt Q9Y603 1-341); details: protein: recombinant; tags: N-terminal GST; dsDNA, one strand shown
# T10 sequence: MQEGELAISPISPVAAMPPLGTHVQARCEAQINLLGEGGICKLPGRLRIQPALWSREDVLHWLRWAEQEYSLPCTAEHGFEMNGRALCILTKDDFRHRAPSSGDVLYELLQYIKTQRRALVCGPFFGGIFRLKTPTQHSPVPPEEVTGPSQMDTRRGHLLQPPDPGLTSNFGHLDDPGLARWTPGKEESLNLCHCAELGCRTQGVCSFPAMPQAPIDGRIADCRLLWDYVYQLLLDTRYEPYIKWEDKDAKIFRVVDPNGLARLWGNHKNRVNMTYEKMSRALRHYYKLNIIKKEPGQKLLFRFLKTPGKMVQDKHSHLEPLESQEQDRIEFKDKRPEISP
# Summary of the method: as §1
# [16] = molecular target: T11, ELF5 (Homo sapiens, UniProt Q9UKW6-2 1-255); details: protein: recombinant; tags: N-terminal GST; dsDNA, one strand shown
# T11 sequence: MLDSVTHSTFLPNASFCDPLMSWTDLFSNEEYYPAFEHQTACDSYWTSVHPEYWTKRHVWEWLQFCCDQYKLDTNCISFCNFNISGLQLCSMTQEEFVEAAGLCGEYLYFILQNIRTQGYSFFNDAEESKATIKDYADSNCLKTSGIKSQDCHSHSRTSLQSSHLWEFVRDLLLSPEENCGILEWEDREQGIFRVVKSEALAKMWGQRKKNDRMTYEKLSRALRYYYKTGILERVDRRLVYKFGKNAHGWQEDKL
# Summary of the method: as §1
# [17] = molecular target: T12, ETV3 (Homo sapiens, UniProt P41162-2 1-143); details: protein: recombinant; tags: N-terminal GST; dsDNA, one strand shown
# T12 sequence: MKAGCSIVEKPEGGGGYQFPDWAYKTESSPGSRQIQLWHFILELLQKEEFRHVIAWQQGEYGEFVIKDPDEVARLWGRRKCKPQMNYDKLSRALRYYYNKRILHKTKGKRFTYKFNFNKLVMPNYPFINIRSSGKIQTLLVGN
# Summary of the method: as §1
# [18] = molecular target: ETV6 (Homo sapiens, UniProt P41212 1-452); details: protein: recombinant; tags: N-terminal GST; dsDNA, one strand shown
# Chain of ETV6 (P41212 whole entry): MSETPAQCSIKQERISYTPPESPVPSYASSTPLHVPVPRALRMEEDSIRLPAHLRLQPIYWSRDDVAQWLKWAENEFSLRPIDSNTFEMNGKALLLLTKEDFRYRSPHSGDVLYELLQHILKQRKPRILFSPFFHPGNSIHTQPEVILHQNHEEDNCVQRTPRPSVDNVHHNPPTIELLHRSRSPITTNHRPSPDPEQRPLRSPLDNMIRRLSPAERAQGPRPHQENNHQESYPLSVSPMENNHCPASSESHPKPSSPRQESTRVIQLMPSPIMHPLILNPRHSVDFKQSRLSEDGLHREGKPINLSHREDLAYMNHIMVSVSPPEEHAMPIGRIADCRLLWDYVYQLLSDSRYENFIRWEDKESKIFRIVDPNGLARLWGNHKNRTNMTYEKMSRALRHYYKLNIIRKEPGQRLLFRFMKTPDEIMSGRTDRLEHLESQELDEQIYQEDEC
# Summary of the method: as §1
sequence,measurement,setting,value
AAACCA,binding signal,[1],"1.22 fold enrichment (6-mer frequency, TF over GST control)"
same,binding signal,[2],"1.15 fold enrichment (6-mer frequency, TF over GST control)"
same,binding signal,[3],"1.09 fold enrichment (6-mer frequency, TF over GST control)"
same,binding signal,[4],"1.16 fold enrichment (6-mer frequency, TF over GST control)"
same,binding signal,[5],"1.2 fold enrichment (6-mer frequency, TF over GST control)"
same,binding signal,[6],"1.26 fold enrichment (6-mer frequency, TF over GST control)"
same,binding signal,[7],"1.14 fold enrichment (6-mer frequency, TF over GST control)"
same,binding signal,[8],"1.17 fold enrichment (6-mer frequency, TF over GST control)"
same,binding signal,[9],"1.14 fold enrichment (6-mer frequency, TF over GST control)"
same,binding signal,[10],"1.09 fold enrichment (6-mer frequency, TF over GST control)"
same,binding signal,[11],"1.16 fold enrichment (6-mer frequency, TF over GST control)"
same,binding signal,[12],"1.18 fold enrichment (6-mer frequency, TF over GST control)"
same,binding signal,[13],"1.17 fold enrichment (6-mer frequency, TF over GST control)"
same,binding signal,[14],"1.1 fold enrichment (6-mer frequency, TF over GST control)"
same,binding signal,[15],"1.2 fold enrichment (6-mer frequency, TF over GST control)"
same,binding signal,[16],"1.13 fold enrichment (6-mer frequency, TF over GST control)"
same,binding signal,[17],"1.15 fold enrichment (6-mer frequency, TF over GST control)"
same,binding signal,[18],"1.21 fold enrichment (6-mer frequency, TF over GST control)"
